Laboratory results reported in the supplement of paper PMC10849652.
About 8,800 targets were measured; listed, in parts, are those with a hit and a random draw of the rest. About 0.5% of all pairs of compound and target were hits. A number with no mark means an inactive call.

What was measured:
Assay in all cases: log2 fold change, soluble protein after heating vs DMSO (PISA); higher = thermal stabilisation; K562 lysate, 10 uM; active = over 0.2 and 3.5 SD of the protein, either way, in both replicates (recomputed)
vemurafenib = compound: CCCS(=O)(=O)Nc1ccc(F)c(C(=O)c2c[nH]c3ncc(-c4ccc(Cl)cc4)cc23)c1F [vemurafenib]
How it was run: (§1)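 Dounce homogenisation of K562 pellets in PBS pH 7.4 with 1 mM MgCl2 produced a crude extract, used at 1 mg/mL protein. Exposure to 10 μM compound lasted 30 min, and aliquots were then heated for 3 min across 48°C-58°C, pooled and brought to 0.5% NP-40 at 4°C. The supernatant after 21,000xg for 90 min was quantified by TMTpro 16plex LC-MS/MS with channel sums equalised. Duplicate values are given as log-two fold change in thermal stability relative to solvent controls.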

[1] = compound: CCCS(=O)(=O)Nc1ccc(F)c(C(=O)c2c[nH]c3ncc(Cl)cc23)c1F
How it was run: as §1

barasertib = compound: CCN(CCCOc1ccc2c(Nc3cc(CC(=O)Nc4cccc(F)c4)[nH]n3)ncnc2c1)CCOP(=O)(O)O [barasertib]
How it was run: as §1

[2] = compound: CC[C@@H]1C(=O)N(C)c2cnc(Nc3ccc(C(=O)NC4CCN(C)CC4)cc3OC)nc2N1C1CCCC1
How it was run: as §1

volasertib = compound: CC[C@@H]1C(=O)N(C)c2cnc(Nc3ccc(C(=O)N[C@H]4CC[C@H](N5CCN(CC6CC6)CC5)CC4)cc3OC)nc2N1C(C)C [volasertib]
How it was run: as §1

[3] = compound: CCn1c(C(=O)N(C2CC2)C2CC2)cc2c3c(ncn3C)c(Nc3cc(C)n(C)n3)nc21
How it was run: as §1

[4] = compound: CCn1cc(-c2ccnc3[nH]c(-c4cccc(CN(C)C)c4)cc23)c(-c2ccc(NC(=O)N(C)C)cc2)n1
How it was run: as §1

[5] = compound: CN1CCC(CNc2ccc3ncc(-c4cccc(OC(F)(F)F)c4)n3n2)CC1
How it was run: as §1

saracatinib = compound: CN1CCN(CCOc2cc(OC3CCOCC3)c3c(Nc4c(Cl)ccc5c4OCO5)ncnc3c2)CC1 [saracatinib]
How it was run: as §1

sotrastaurin = compound: CN1CCN(c2nc(C3=C(c4c[nH]c5ccccc45)C(=O)NC3=O)c3ccccc3n2)CC1 [sotrastaurin]
How it was run: as §1

Chain of UniProt Q9NZN4 (Q9NZN4 whole entry, looked up): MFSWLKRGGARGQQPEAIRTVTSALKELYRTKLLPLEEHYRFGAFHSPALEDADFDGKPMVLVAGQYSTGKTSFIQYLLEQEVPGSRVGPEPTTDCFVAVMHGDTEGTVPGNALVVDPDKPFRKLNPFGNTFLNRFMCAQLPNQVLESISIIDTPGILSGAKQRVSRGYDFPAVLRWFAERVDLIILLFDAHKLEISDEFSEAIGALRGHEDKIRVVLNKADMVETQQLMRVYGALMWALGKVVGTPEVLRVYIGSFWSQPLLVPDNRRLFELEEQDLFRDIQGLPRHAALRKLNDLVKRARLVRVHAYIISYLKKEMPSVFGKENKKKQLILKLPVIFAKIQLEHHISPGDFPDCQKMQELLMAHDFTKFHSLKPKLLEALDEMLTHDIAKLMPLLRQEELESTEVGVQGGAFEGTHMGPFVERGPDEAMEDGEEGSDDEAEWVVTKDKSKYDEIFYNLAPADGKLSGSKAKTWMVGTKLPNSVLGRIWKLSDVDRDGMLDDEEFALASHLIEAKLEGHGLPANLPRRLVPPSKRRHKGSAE
Chain of UniProt Q9NVI1 (Q9NVI1 whole entry, looked up): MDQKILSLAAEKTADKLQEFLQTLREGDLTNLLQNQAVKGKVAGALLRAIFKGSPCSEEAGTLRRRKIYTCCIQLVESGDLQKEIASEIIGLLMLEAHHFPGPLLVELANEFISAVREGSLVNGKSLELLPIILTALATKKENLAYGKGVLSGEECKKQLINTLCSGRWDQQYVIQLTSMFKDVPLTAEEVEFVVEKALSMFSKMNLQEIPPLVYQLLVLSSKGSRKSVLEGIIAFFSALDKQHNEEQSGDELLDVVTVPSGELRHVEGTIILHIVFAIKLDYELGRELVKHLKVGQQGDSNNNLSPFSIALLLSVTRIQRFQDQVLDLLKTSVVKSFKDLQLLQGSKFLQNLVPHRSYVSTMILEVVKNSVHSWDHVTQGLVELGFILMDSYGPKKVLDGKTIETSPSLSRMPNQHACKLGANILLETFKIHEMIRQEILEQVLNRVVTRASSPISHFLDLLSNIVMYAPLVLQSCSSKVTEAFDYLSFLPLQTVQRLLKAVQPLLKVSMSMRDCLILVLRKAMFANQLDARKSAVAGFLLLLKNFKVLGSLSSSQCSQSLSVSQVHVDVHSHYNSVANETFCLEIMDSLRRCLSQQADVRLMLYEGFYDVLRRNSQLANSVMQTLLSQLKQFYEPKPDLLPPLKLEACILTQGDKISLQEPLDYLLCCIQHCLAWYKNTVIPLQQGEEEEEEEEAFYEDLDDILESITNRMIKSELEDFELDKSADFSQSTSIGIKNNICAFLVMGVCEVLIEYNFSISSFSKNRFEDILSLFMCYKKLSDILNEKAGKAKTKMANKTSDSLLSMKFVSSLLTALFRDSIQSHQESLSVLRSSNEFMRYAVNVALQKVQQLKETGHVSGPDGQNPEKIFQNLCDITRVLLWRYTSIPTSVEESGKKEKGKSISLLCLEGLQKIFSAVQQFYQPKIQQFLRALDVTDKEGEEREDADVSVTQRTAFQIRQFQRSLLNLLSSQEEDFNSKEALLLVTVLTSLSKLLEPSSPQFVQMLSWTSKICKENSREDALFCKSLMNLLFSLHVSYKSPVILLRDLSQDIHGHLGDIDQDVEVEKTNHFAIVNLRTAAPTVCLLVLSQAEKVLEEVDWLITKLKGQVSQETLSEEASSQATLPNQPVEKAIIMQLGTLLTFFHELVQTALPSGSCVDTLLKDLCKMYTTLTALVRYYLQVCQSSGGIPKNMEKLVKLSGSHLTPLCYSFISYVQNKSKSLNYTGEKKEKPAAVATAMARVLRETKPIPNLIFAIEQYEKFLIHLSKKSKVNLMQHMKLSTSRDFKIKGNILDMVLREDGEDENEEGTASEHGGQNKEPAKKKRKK
Chain of UniProt Q06547 (Q06547 whole entry, looked up): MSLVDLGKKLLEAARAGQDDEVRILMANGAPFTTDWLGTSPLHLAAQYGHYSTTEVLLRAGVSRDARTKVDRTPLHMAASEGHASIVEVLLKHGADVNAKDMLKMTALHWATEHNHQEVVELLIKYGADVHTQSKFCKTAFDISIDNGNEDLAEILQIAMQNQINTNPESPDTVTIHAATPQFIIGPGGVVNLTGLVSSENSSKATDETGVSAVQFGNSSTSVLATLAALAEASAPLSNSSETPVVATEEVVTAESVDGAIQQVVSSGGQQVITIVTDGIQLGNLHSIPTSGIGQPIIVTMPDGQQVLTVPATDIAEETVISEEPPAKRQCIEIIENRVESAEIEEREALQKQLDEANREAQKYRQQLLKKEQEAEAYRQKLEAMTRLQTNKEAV
Chain of UniProt Q13347 (Q13347 whole entry, looked up): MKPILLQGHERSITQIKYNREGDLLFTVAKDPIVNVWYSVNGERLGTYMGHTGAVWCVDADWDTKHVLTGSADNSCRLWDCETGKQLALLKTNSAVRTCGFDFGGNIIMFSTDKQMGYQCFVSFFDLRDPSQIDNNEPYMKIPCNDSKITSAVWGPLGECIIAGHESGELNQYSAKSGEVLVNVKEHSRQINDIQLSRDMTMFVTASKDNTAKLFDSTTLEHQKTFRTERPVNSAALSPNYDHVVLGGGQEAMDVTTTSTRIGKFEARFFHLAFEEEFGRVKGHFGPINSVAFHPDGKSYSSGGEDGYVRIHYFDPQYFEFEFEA
Chain of UniProt O43768 (O43768 whole entry, looked up): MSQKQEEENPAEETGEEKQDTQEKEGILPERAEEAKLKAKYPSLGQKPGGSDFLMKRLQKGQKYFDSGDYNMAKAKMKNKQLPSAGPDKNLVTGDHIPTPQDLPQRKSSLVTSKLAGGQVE
Chain of UniProt Q8N6R0 (Q8N6R0 whole entry, looked up): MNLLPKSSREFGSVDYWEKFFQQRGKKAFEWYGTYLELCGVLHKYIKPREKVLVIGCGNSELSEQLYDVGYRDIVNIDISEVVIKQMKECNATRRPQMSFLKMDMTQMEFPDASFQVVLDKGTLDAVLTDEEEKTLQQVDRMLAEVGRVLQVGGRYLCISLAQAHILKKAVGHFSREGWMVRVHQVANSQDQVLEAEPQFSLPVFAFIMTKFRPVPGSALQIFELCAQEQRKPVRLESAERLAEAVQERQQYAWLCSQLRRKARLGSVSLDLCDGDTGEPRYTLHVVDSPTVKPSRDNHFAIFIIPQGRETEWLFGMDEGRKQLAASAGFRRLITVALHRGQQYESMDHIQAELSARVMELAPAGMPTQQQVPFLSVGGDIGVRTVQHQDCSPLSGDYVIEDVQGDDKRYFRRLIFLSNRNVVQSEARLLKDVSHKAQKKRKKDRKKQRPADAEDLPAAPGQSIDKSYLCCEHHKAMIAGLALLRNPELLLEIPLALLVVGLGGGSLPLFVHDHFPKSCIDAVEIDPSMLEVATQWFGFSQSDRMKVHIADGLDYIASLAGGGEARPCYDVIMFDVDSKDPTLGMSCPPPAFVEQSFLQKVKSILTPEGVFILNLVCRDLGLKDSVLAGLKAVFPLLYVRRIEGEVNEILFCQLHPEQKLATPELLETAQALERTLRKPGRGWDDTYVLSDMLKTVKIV
Chain of UniProt P09104 (P09104 whole entry, looked up): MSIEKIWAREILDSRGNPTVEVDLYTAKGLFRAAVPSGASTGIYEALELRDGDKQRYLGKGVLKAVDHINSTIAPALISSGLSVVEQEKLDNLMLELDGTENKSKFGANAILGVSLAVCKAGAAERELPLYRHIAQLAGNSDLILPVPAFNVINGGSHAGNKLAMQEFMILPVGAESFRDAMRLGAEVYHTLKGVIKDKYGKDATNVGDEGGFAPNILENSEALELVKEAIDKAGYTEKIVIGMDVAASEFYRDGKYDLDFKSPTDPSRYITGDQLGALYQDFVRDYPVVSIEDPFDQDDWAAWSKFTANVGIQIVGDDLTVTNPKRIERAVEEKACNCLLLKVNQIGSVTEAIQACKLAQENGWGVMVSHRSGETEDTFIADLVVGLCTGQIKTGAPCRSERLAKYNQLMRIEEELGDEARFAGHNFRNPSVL
Chain of UniProt P51570 (P51570 whole entry, looked up): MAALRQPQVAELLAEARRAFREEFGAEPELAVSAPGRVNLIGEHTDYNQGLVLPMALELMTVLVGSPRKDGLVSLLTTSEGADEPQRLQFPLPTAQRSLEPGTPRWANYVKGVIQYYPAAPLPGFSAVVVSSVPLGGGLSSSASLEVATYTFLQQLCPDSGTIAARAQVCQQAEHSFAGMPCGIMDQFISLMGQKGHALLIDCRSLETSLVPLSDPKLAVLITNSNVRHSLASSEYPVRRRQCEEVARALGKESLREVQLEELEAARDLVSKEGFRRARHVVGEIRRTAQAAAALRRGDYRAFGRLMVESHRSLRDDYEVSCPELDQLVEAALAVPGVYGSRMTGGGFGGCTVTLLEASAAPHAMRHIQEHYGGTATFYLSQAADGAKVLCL
Chain of UniProt P54852 (P54852 whole entry, looked up): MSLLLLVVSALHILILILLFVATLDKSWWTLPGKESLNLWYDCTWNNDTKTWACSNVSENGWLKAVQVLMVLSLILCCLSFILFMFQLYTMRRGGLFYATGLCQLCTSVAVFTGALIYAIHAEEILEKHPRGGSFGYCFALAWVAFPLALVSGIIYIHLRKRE
Chain of UniProt P11474 (P11474 whole entry, looked up): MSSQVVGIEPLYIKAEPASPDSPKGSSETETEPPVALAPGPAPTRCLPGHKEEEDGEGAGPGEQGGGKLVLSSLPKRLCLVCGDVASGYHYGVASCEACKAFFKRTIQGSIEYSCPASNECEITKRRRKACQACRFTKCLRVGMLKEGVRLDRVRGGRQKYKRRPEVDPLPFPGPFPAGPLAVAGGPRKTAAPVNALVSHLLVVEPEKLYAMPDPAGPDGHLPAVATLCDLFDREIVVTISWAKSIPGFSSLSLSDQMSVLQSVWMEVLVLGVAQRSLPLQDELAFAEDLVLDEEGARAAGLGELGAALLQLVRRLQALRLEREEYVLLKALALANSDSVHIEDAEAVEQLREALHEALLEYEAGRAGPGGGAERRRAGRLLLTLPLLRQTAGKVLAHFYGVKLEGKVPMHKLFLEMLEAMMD

Row | Target | log2 fold change (vemurafenib) | log2 fold change [1] | log2 fold change (barasertib) | log2 fold change [2] | log2 fold change (volasertib) | log2 fold change [3] | log2 fold change [4] | log2 fold change [5] | log2 fold change (saracatinib) | log2 fold change (sotrastaurin)
1 | EXOC6 (UniProt Q8TAG9) | -0.041 | 0.033 | 0.032 | -0.033 | -0.047 | 0.032 | -0.05 | -0.075 | 0.018 | 0.06
2 | FANCI (UniProt Q9NVI1) | 0.018 | 0.021 | 0.045 | -0.028 | -0.053 | 0.031 | 0.021 | -0.119 | 0.017 | 0.02
3 | GAMT (UniProt Q14353) | 0.037 | 0.045 | 0.112 | 0.036 | 0.007 | 0.011 | 0.003 | -0.029 | -0.014 | 0.018
4 | ENO2 (UniProt P09104) | 0.05 | 0.008 | -0.132 | 0.044 | 0.046 | -0.069 | -0.231 | 0.319 (active) | 0.06 | 0.034
5 | FREM2 (UniProt Q5SZK8) | 0.003 | -0.082 | 0.136 | -0.072 | 0.026 | 0.014 | -0.366 | 0.151 | 0.051 | 0.056
6 | FBLL1 (UniProt A6NHQ2) | 0.081 | 0.019 | 0.107 | 0.003 | -0.041 | -0.014 | -0.307 (active) | 0.046 | -0.075 | 0.056
7 | FARSB (UniProt Q9NSD9) | -0.009 | 0.006 | 0.018 | 0.003 | -0.024 | 0.016 | 0 | -0.018 | 0.022 | 0.095
8 | DYNC1I2 isoform 5 (UniProt Q13409) | -0.015 | 0.013 | -0.03 | -0.012 | -0.013 | -0.016 | -0.017 | 0.017 | 0.003 | -0.034
9 | FNBP1L (UniProt Q5T0N5) | 0.003 | 0.029 | 0.167 | -0.085 | -0.068 | -0.013 | -0.024 | -0.019 | -0.013 | 0.048
10 | GGT7 (UniProt Q9UJ14) | 0.003 | 0.029 | 0.007 | 0.037 | -0.014 | -0.014 | -0.003 | 0.027 | 0.097 | 0.032
11 | EED, A0A5F9ZI63 | -0.019 | 0.034 | -0.029 | 0.005 | 0.015 | -0.012 | -0.047 | 0.049 | 0.026 | 0.031
12 | GALK1 isoform 2 (UniProt P51570) | 0.024 | 0.01 | 0.031 | 0.003 | -0.054 | -0.009 | 0.085 | -0.055 | -0.011 | 0.031
13 | EMP3 (UniProt P54852) | 0.022 | -0.002 | 0.005 | 0.066 | 0.124 | -0.112 | -0.967 (active) | 0.365 (active) | 0.049 | -0.029
14 | GALNT2 (UniProt Q10471) | 0.013 | 0.014 | 0.003 | -0.014 | 0.002 | 0.042 | 0.065 | 0.035 | -0.004 | 0.016
15 | EAPP (UniProt Q56P03) | 0.246 | 0.038 | -0.048 | 0.06 | 0.02 | 0.009 | -0.085 | -0.092 | 0.034 | -0.008
16 | ENSA isoform 3 (UniProt O43768) | -0.034 | -0.016 | -0.052 | 0.049 | 0.025 | 0.033 | 0.212 | -0.058 | -0.021 | -0.007
17 | ERAL1 (UniProt O75616) | -0.058 | -0.016 | -0.032 | 0.065 | -0.046 | 0.059 | -0.065 | -0.359 (active) | -0.035 | 0.02
18 | ESRRA (UniProt P11474) | 0.058 | 0.005 | 0.041 | 0.03 | -0.075 | -0.039 | 0.569 (active) | -0.283 | -0.055 | 0.053
19 | EIF3I (UniProt Q13347) | 0.017 | 0.025 | 0.017 | -0.113 | -0.078 | 0.011 | -0.034 | -0.03 | -0.008 | 0.027
20 | ERBIN isoform 8 (UniProt Q96RT1) | 0.038 | 0.015 | -0.004 | 0.068 | -0.013 | 0.338 (active) | -0.028 | 0.1 | -0.001 | 0.032
21 | ESPL1 (UniProt Q14674) | 0.049 | 0.204 | 0.054 | 0.039 | 0.09 | -0.002 | -0.047 | -0.012 | -0.065 | -0.023
22 | GABPB1 (UniProt Q06547) | -0.05 | 0.01 | 0.014 | -0.024 | 0.025 | 0.006 | 0.193 | -0.199 | 0.057 | 0.023
23 | EEF1AKNMT (UniProt Q8N6R0) | -0.007 | 0.041 | 0.008 | -0.08 | -0.026 | 0.053 | -0.026 | -0.031 | -0.017 | 0.008
24 | ELF2 (UniProt Q15723) | -0.022 | -0.056 | -0.123 | 0.005 | 0.042 | 0.031 | 0.086 | -0.078 | -0.023 | -0.004
25 | EHD2 (UniProt Q9NZN4) | 0.046 | 0 | 0.022 | 0.007 | -0.111 | 0.005 | 0.016 | -0.066 | 0.075 | 0.017
26 | GEMIN2 (UniProt O14893) | 0.061 | -0.017 | 0.052 | 0.033 | 0.009 | 0.011 | -0.052 | 0.029 | 0.025 | -0.045
27 | EDARADD (UniProt Q8WWZ3) | -0.066 | 0.02 | 0.255 (active) | -0.023 | -0.006 | -0.011 | -0.14 | 0.057 | 0.04 | -0.074
